{"source": "PubChem BioAssay (NCATS)", "note": "“And” between values parts separate entries of the source, which are not always exact repeats. Equal values may be shown once. Inconclusive results are not listed. Unmarked numbers belong to inactive results. The source made the active and inactive calls. Calls follow the shape of the full dose curve. Potency is read from the fitted curve at half-maximal effect."}
{"target": "Cytochrome P450 1A2 (Homo sapiens) (UniProt P05177)", "sequence (P05177 whole entry, looked up)": "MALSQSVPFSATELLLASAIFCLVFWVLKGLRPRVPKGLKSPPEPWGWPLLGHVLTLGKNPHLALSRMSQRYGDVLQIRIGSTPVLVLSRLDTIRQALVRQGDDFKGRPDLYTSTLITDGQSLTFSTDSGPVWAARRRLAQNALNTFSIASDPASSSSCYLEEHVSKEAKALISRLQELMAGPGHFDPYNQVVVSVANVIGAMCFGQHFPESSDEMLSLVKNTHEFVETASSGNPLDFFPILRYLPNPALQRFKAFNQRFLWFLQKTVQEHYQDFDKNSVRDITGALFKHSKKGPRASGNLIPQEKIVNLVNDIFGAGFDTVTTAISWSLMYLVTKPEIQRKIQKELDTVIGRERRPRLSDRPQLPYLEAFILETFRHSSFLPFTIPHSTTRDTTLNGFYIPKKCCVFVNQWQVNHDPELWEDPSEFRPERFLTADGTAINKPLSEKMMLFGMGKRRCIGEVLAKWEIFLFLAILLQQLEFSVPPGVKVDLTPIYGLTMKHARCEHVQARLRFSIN", "experiment": "p450-cyp1a2 (AID 410);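 as to activity change, negative = inhibition: -100% = full effect of reference inhibitor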", "details": "recombinant CYP1A2, luciferin-ME demethylation, luminescence; series mostly up to 57 µM", "procedure": "The P450 gene superfamily is involved in metabolism and the clearance of xenobiotics. This assay used human CYP1A2 to measure the demethylation of luciferin 6' methyl ether (Luciferin-ME; Promega-Glo) to luciferin. The luciferin is then measured by luminescence after the addition of a luciferase detection regeant. Luciferin-ME concentration in the assay was equal to its Km for CYP1A2.\nNCGC Assay Protocol Summary:\nTwo uL of enzyme and substrate mix (final concentrations: 20nM CYP1A2, 100uM Luciferin-ME, 100mM KPO4) were dispensed into a white, solid bottom 1536-well microtiter plate. 23nL of compound was transferred by a pin tool. The plate was incubated at room temperature for 10 min. Two uL of an NADPH regeneration solution (Promega supplied reagent) was dispensed and the reaction was allowed to continue for 60 min at room temperature. Then the reaction was stopped by reconstituted detection reagent. After another 20 min of incubation the plate was read on the ViewLux (Perkin Elmer) at 60 sec exposure and 2x2 binning. This protocol was carried out with Promega-Glo reagents and further information can be found at http://www.promega.com/tbs/tb325/tb325.pdf. Data were normalized to the to AC100 inhibition (57 uM furafylline)."}
{"smiles": "CCCn1c(C)c(C(=O)c2ccc3ccccc3c2)c2ccccc21", "Potency": "6.31 µM (active)"}
{"smiles": "CCC1(C)CC(=O)NC(=O)C1", "Potency": "inactive"}
{"smiles": "CC(C)NP(=O)(NC(C)C)OP(=O)(NC(C)C)NC(C)C", "Potency": "inactive"}
{"smiles": "C[N+](C)(C)CC#CCN1CCCC1=O", "Potency": "inactive"}
{"smiles": "NCCc1c[nH]c2ccc(C(N)=O)cc12", "Potency": "6.31 µM (active) and 1.26 µM (active)"}
{"smiles": "COc1ccc2[nH]cc(CCN)c2c1", "Potency": "1.58 µM (active)"}
{"smiles": "O=S1(=O)N(CCN2CC=C(c3c[nH]c4cc(F)ccc34)CC2)c2cccc3c2N1CCC3", "Potency": "3.98 µM (active)"}
{"smiles": "Cc1[nH]c2ccc(O)cc2c1CCN", "Potency": "31.6 µM (active)"}
{"smiles": "CCCN(CCC)[C@H]1CCc2c(F)ccc(O)c2C1", "Potency": "12.6 µM (active) and 25.1 µM (active)"}
{"smiles": "Cc1c2ccncc2c(C)c2c1[nH]c1ccccc12", "Potency": "79.4 nM (active) and 20 nM (active)"}
{"smiles": "CC(C)(C)c1cc(O)ccc1O", "activity change, negative = inhibition": "-8.4% [at 11.4 µM]"}
{"smiles": "N#CCCN", "Potency": "inactive"}
{"smiles": "CCCN(CCC)C1Cc2cc(OC)c(OC)cc2C1", "Potency": "inactive"}
{"smiles": "COc1ccc2[nH]c3c(c2c1)CCNC3", "Potency": "3.16 µM (active)"}
{"smiles": "Cc1sc2ccccc2c1CC1=NCCN1", "Potency": "2.51 µM (active)"}
{"smiles": "CN(N=O)c1ccc(O)c(O)c1", "Potency": "inactive"}
{"smiles": "NCCc1ccc(S(=O)(=O)F)cc1", "Potency": "15.8 µM (active)"}
{"smiles": "CCN(CCCl)Cc1ccccc1Br", "Potency": "15.8 µM (active)"}
{"smiles": "CC(C)(C)c1cc(C=C(C#N)C#N)cc(C(C)(C)C)c1O", "Potency": "10 µM (active)"}
{"smiles": "CCS(=O)(=O)Nc1cccc(C(=C2CCCCC2)c2cnc[nH]2)c1", "Potency": "0.316 µM (active)"}
{"smiles": "C[C@@H]1O[C@H](C[N+](C)(C)C)CS1", "Potency": "inactive"}
{"smiles": "NCCCP(=O)(O)O", "Potency": "inactive"}
{"smiles": "Nc1ccc(CCN2CCN(c3cccc(C(F)(F)F)c3)CC2)cc1", "Potency": "10 µM (active)"}
{"smiles": "c1ccc2c(N3CCNCC3)cccc2c1", "Potency": "10 µM (active)"}
{"smiles": "CN(N=O)c1cc(O)ccc1O", "Potency": "31.6 µM (active)"}
{"smiles": "CCCN(CCC)CCc1c[nH]c2ccc(C(N)=O)cc12", "Potency": "15.8 µM (active)"}
{"smiles": "CP(=O)(O)C1=CCNCC1", "Potency": "inactive"}
{"smiles": "OCc1cnc[nH]1", "Potency": "inactive"}
{"smiles": "CCC(=O)O[C@@](Cc1ccccc1)(c1ccccc1)[C@@H](C)CN(C)C", "Potency": "inactive"}
{"smiles": "c1ccc2cc(CC3=NCCN3)ccc2c1", "Potency": "inactive"}
{"smiles": "C[N+]1(C)[C@@H]2CC[C@H]1CC(OC(=O)c1c[nH]c3ccccc13)C2", "note": "(stereo not given in full)", "Potency": "inactive"}
{"smiles": "CC(=O)NBr", "Potency": "inactive"}
{"smiles": "Clc1cc(I)cc(Cl)c1NC1=NCCN1", "Potency": "15.8 µM (active)"}
{"smiles": "NC(=O)c1cc(N2CC2)c([N+](=O)[O-])cc1[N+](=O)[O-]", "Potency": "inactive"}
{"smiles": "O=C1C=CC(=O)C=C1", "Potency": "inactive"}
{"smiles": "O=[N+]([O-])c1ccc2nc(N3CCNCC3)ccc2c1", "Potency": "2 µM (active)"}
{"smiles": "CN1CCc2cc(O)cc3c2[C@H]1Cc1ccc(O)c(O)c1-3", "Potency": "12.6 µM (active)"}
{"smiles": "CN1[C@@H]2CC[C@H]1CC(OC1c3ccccc3CCc3ccccc31)C2", "note": "(stereo not given in full)", "Potency": "inactive"}
{"smiles": "O=c1ccc2[nH]cc(C3=CCNCC3)c2[nH]1", "Potency": "inactive"}
{"smiles": "O=[N+]([O-])c1cc(O)c(O)c([N+](=O)[O-])c1", "Potency": "inactive"}
